PubChem BioAssay AID624297 (National Center for Advancing Translational Sciences (NCATS), 2012)
In all, about 340,000 compounds went through this assay and about 6,200 (1.8%) were called active. Not shown: some 10% with an inconclusive outcome. This is one part of a sample in which actives are shown more often than they occur. Calls come from the whole dose curve; as a rule, active = well fitted activation curve with a large enough effect; inconclusive = small, poorly fitted or top-dose-only effect; inactive = no such curve, though single readings can be large or run the other way.
Potency is the fitted concentration of half-maximal effect.

Assay: A quantitative high throughput screen for small molecules that induce DNA re-replication in SW480 colon adenocarcinoma cells. For re-replication activation: % of control where 0% means no effect. Note: nearly all actives have a fitted effect of over 55% in size.
Conditions: Hoechst DNA content imaging, 48 h; series mostly up to 46.1 µM; re-replication activation: at the top concentration
Outline: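 Compounds, transferred as 23 nL by pin tool, were incubated with cells for 48 hr; DNA content per nucleus was then quantified by Hoechst staining and fluorescence plate imaging.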
For `Cc1ccc(S(=O)(=O)N2CCC(C(=O)N3CCCCCCC3)CC2)cc1`, the “re-replication activation” value was -11.7% (inactive).
With `CC[C@]12c3[nH]c4ccc(Cl)cc4c3CCN1C(=O)[C@@H](CC(=O)NCCN1CCOCC1)C[C@@H]2C(=O)N1CCN(C(=O)C2CC2)CC1` the “re-replication activation” value was -1.66% (inactive).
With `O=C(COC(=O)c1c2c(nc3ccccc13)CCCC2)c1ccc(Br)s1` the “re-replication activation” value was -0.727% (inactive).
In the case of `O=C(NN=CC=Cc1ccccc1)C(O)C(O)C(=O)NN=CC=Cc1ccccc1` (centres undefined), the “re-replication activation” value is reported as 1.81% (inactive).
For `CCc1ccc(NC(=O)CSc2nc3ccccc3c(=O)n2CCN2CCOCC2)cc1`, the “re-replication activation” value was 4.56% (inactive).
For `COc1ccc(-c2cn(-c3ccc(OC)cc3)c(=S)[nH]2)cc1`, the “re-replication activation” value was -2.03% (inactive).
In the case of `Cc1ccc(C(=O)NCC(c2cccs2)N(C)C)cc1S(=O)(=O)N1CCOCC1` (centres undefined), the “re-replication activation” value is reported as 2.33% (inactive).
For `CS(=O)(=O)c1sc2nc(-c3ccccc3)cc(-c3ccccc3)c2c1N`, the Potency was 11.2 µM (active).
With `Cc1nnc(Sc2nc3c(c(=O)[nH]c(=O)n3C)n2Cc2ccccc2)s1` the “re-replication activation” value was -6.16% (inactive).
With `O=C(c1cccs1)N1CCCC(c2nc(-c3ccc(F)cc3)no2)C1` (centres undefined) the “re-replication activation” value was -0.305% (inactive).
With `O=C(Cc1ccc([N+](=O)[O-])cc1)NCCc1ccc2c(c1)OCO2` the “re-replication activation” value was -3.75% (inactive).
For `CC(C)NC(=O)Nc1cccc2c1O[C@@H](CN(C)S(=O)(=O)c1ccc(F)cc1)[C@@H](C)CN([C@H](C)CO)C2=O`, the “re-replication activation” value was 16% (inactive).
For `CCOc1ccccc1N1CCN(C(=O)c2ccc3[nH]c(C)c(C)c3c2)CC1`, the Potency was 18.4 µM (active).
In the case of `Cc1cc(OCCCC(=O)Nc2cc(S(=O)(=O)N3CCOCC3)ccc2N2CCOCC2)ccc1Cl`, the “re-replication activation” value is reported as -0.175% (inactive).
For `COC1=NC2=NCCN2C(OC)=N1`, the “re-replication activation” value was -5.59% (inactive).
With `C(=N/Nc1cc(N2CCOCC2)nc(N2CCOCC2)n1)/c1ccccc1` the Potency was 5.8 µM (active).
In the case of `CCN1CCC(O)(/C=C/c2ccc(C)cc2)C(C(=O)/C=C/c2ccc(C)cc2)C1` (centres undefined), the “re-replication activation” value is reported as -1.86% (inactive).
In the case of `C=CCN1C=C(C(=O)c2ccccc2)C(=O)CC1`, the “re-replication activation” value is reported as -47.2% (inactive).
With `COCC(C)n1c(SCc2ccc(C(=O)OC)o2)nc2ccccc2c1=O` (centres undefined) the Potency was 18.4 µM (active).
With `CC/C(=C(/c1ccccc1)c1ccc(OCC[N+](C)(C)C)cc1)c1ccccc1` the “re-replication activation” value was -5.78% (inactive).
In the case of `CC(OC(=O)CNC(=O)c1ccc(Cl)c([N+](=O)[O-])c1)C(=O)NCc1ccco1` (centres undefined), the “re-replication activation” value is reported as -91% (inactive).
For `COc1ccc(/C=C/C(=O)OCC(=O)N2CCN(S(=O)(=O)c3ccc(C)cc3C)CC2)cc1OC`, the “re-replication activation” value was -1.7% (inactive).
For `COc1cc(Cl)c(C)cc1NC(=O)CSc1nnc(CN2CCCC2)o1`, the “re-replication activation” value was 0% (inactive).
With `Oc1ccc(/C=N/NC2=NCCCCC2)c(O)c1` the “re-replication activation” value was -5.14% (inactive).
With `Cc1cn([C@H]2CC(F)[C@@H](CO)O2)c(=O)[nH]c1=O` (some centres undefined) the “re-replication activation” value was -0.164% (inactive).
With `CCOc1ccc(C(=O)Nc2cc(OC)ccc2OC)cc1` the “re-replication activation” value was -6% (inactive).
For `COC1=CC(=O)OC(c2ccc(OC)cc2)C1` (centres undefined), the “re-replication activation” value was -1.64% (inactive).
For `CC1CCN(C2=NC(=O)/C(=C/c3ccc(O)cc3)S2)CC1`, the “re-replication activation” value was -2.45% (inactive).
With `NC(=O)c1ccc(N2CCCC2)nc1` the “re-replication activation” value was -1.87% (inactive).
With `O=C(Cc1ccc(Cl)c(Cl)c1)Nc1ccc(SC(F)F)cc1` the “re-replication activation” value was 2.53% (inactive).
In the case of `CC(=O)C[C@H](O)CC(=O)[C@@H]1OC(=O)[C@@H](C)C/C=C\Cc2ccccc21`, the “re-replication activation” value is reported as -6.79% (inactive).
With `COC(=O)c1c(NC(C)=O)sc(C(=O)Nc2ccccc2OC)c1C` the “re-replication activation” value was -22.9% (inactive).
In the case of `CCN(CC)CCCC(C)n1c2nc(=O)[nH]c(=O)c-2nc2cc(Cl)ccc21` (centres undefined), the Potency is reported as 11.6 µM (active).
With `Cc1ccc(NC(=O)C2CCC(C(C)(C)C)CC2)cc1S(=O)(=O)N1CCOCC1` (centres undefined) the Potency was 14.6 µM (active).
For `O=c1oc2ccccc2cc1-c1cn(-c2ccccc2)c(=S)[nH]1`, the Potency was 9.2 µM (active).
For `Cc1ccc(NC(=O)Cn2cnc3c(OCc4ccccc4)ncnc32)cc1C`, the “re-replication activation” value was 8.76% (inactive).
With `COc1ccccc1N(CC(=O)N/N=C(\C)c1ccccc1O)S(=O)(=O)c1ccc(C)cc1` the Potency was 4.11 µM (active).
In the case of `Cc1cc(-c2ccc(C)c(S(=O)(=O)NC(C)Cc3ccco3)c2)on1` (centres undefined), the “re-replication activation” value is reported as 0.627% (inactive).
With `COc1ccc(C(=O)N[C@H](C(=O)NCc2ccccc2)C(C)C)cc1` the “re-replication activation” value was -9.23% (inactive).
For `CCCCN1CC(COc2ccccc2)Oc2cccc(F)c2S1(=O)=O` (centres undefined), the “re-replication activation” value was -0.739% (inactive).
In the case of `COc1ccc2[nH]cc(/C=C(/C#N)S(=O)(=O)c3ccccc3)c2c1`, the “re-replication activation” value is reported as -1% (inactive).
In the case of `CC1C(C)N(C(=O)CCl)c2ccccc2N1C(=O)CCl` (centres undefined), the Potency is reported as 5.17 µM (active).
In the case of `COC1=CC(=O)OC(C)(c2ccccc2)C1` (centres undefined), the “re-replication activation” value is reported as -10.5% (inactive).
With `Cc1cccc(CSc2nnc(NC(=O)CSc3nnc(C)s3)s2)c1` the “re-replication activation” value was 4.63% (inactive).
With `CN(C)c1nc(Nc2ccc(Cl)c(Cl)c2)nc(N(C)C)n1` the Potency was 23.1 µM (active).
With `Cc1cc(C(=O)Nc2ccccc2N2CCOCC2)c2ccccc2n1` the “re-replication activation” value was -21.9% (inactive).
In the case of `CCCNC(=O)c1onc(CSc2ccc(F)cc2)c1C(=O)NC(C)C`, the “re-replication activation” value is reported as -5.91% (inactive).
With `CN(Cc1ccccc1)C(=O)COC(=O)/C=C/c1ccc2c(c1)OCO2` the “re-replication activation” value was -5.02% (inactive).
With `Cc1ccc(NC(=O)c2csc3c2CCCC3)cc1` the “re-replication activation” value was -1.8% (inactive).
